In assay [1] the target is Androgen receptor (Homo sapiens) (UniProt P10275). The assay can be described thus: qHTS assay for small molecule agonists of androgen receptor signaling (AID 588515; active = well fitted curve in the direction sought with a large enough effect in the signal ratio, with a control signal flat; the % refers to the signal ratio). As to conditions: AR-UAS-bla HEK293, beta-lactamase ratio, agonist 16 h; active compounds read high. In outline: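 EC50 and efficacy came from Hill fits of titrations (up to 92 uM) normalized to 30 nM R1881 as 100% and DMSO as 0%. Compound exposure was 16 h at 37 C on AR-UAS-bla HEK293 cells, with a 405/460/530 nm CCF4 fluorescence read.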
Chain of Androgen receptor (Homo sapiens) (P10275 whole entry, looked up): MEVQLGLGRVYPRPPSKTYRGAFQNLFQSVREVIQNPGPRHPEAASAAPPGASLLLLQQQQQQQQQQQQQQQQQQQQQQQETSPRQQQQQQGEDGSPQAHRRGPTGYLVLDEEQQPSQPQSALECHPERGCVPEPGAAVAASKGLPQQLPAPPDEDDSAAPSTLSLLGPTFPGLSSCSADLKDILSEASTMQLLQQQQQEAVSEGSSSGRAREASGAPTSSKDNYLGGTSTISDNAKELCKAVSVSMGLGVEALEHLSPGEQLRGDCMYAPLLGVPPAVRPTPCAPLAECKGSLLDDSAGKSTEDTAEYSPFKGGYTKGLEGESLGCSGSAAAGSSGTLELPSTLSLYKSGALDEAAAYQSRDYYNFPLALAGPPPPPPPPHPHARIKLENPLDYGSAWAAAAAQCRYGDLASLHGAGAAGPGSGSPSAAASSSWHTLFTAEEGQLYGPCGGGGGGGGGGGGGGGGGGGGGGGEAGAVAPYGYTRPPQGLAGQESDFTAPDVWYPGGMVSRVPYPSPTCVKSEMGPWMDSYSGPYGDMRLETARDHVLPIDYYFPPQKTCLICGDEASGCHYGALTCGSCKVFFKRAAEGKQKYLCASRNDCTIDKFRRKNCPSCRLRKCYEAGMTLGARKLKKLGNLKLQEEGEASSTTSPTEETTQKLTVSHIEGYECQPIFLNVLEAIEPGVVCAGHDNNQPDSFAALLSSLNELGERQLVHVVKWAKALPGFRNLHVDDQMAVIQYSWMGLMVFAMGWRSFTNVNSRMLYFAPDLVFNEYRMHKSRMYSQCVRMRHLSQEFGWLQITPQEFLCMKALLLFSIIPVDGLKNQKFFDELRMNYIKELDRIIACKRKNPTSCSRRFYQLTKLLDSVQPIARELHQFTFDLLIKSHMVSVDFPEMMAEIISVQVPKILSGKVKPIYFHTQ
For orientation: In qHTS, concentration-response curves come from the screen itself.

A short description of assay [2]: qHTS assay to identify small molecules that stimulate interleukin-8 (IL-8) secretion (AID 651758; active = well fitted activation curve with a large enough effect in the signal ratio; the % refers to the signal ratio; also: potency is read from the fitted curve at half-maximal effect). As to conditions: HTRF ratio (665/615); series mostly up to 92.2 µM. In outline:
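THP-1, 2000 cells/well; cpd 16 h, 37 C; add cryptate + XL665 anti-IL-8 Abs; RT 1-3 h; TR-FRET read.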

For assay [3], the target named is Androgen receptor (Homo sapiens) (UniProt P10275). The assay can be described thus: qHTS assay for small molecule antagonists of androgen receptor signaling (AID 588516; active = well fitted curve in the direction sought with a large enough effect in the signal ratio, with a control signal flat, not every such curve was filed as active; the % refers to the signal ratio). As to conditions: AR-UAS-bla HEK293, beta-lactamase ratio, antagonist mode, 16 h; series mostly up to 76.8 µM. In outline: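 AR-UAS-bla-GripTite HEK 293 cells (2000/well, 5 h at 37 C) received compound titrations, then R1881 at 10 nM final; after 16 h at 37 C, CCF4 dye 2 h RT, beta-lactamase fluorescence read; IC50 from Hill fits.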

Assay [4] addresses Cytochrome P450 3A4 (Homo sapiens) (UniProt P08684). Put plainly: qHTS Assay for Activators of Cytochrome P450 3A4 (AID 885). Also: nearly all actives have a fitted effect of over 65% in size. Also: potency is read from the fitted curve at half-maximal effect. As to conditions: recombinant CYP3A4, Luciferin-PPXE luminescence, 60 min; series mostly up to 11.4 µM. In outline: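 Signal was normalized against complete inhibition by 57 uM ketoconazole. The reaction used 20nM CYP3A4 with 25uM Luciferin-PPXE, 10-min compound preincubation and a 60-min NADPH-supported step at RT.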

Assay [5] concerns the target DNA dC->dU-editing enzyme APOBEC-3G (Homo sapiens) (UniProt Q9HC16). Put plainly: qHTS for inhibitors of Vif-A3G interactions: Validation (AID 588379). The note with it: Vif-A3G protein interaction assay; series mostly up to 46.1 µM. In outline: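 HeLa cells stably expressing Vif and A3G-eYFP, 700 cells/well, incubated overnight at 37 deg C, then exposed to compound overnight at 37 deg C. Inhibition of Vif-mediated degradation read as increased yellow fluorescence (Ex 488/Em 500-530) by laser-scanning cytometry.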

Assay [6] is described as follows: Counterscreen for APE1 Inhibitors: Fluorescent Dye Displacement Assay (AID 2564).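 Also: loss of thiazole orange fluorescence as the dye is displaced from duplex DNA.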 The note with it: DNA fluorescent dye displacement counterscreen, fluorescence; series mostly up to 28.5 µM. In outline:
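Compounds are scored by their ability to displace Thiazole Orange (250 nM) from a 50 nM TAMRA-tagged duplex bearing a tetrahydrofuran abasic site. Buffer is 50 mM Tris-HCl pH7.5, 50mM NaCl, 2 mM MgCl2, 0.01% Tween-20.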
A general note: Counterscreens check selectivity or assay interference.

Assay [7] concerns the target Endonuclease 4 (Escherichia coli (strain K12)) (UniProt P0A6C1). Put plainly: Counterscreen for APE1 Inhibitors: qHTS Assay for Inhibitors of Endonuclease IV (AID 2565). As to conditions: E. coli Endo IV, fluorogenic AP-site DNA cleavage; series mostly up to 27.1 µM. In outline: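 Concentration-response counterscreen run identically to the APE1 assay: 15 min room-temperature preincubation of 2 nM enzyme with compound, reaction started with 50 nM quenched abasic DNA, progress taken from kinetic fluorescence.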

For assay [8], the target named is DNA repair nuclease/redox regulator APEX1 (Homo sapiens) (UniProt P27695). Put plainly: Confirmation qHTS Assay for Inhibitors of the Human Apurinic/apyrimidinic Endonuclease 1 (APE1) (AID 2572). Also: potency is read from the fitted curve at half-maximal effect; nearly all actives have a fitted effect of over 30% in size. As to conditions: purified APE1, fluorogenic abasic-site DNA cleavage; series mostly up to 57.1 µM. In outline:
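No-enzyme wells served as negative control, enzyme-only wells as full activity. APE1 with compound for 15 min RT; 50 nM final fluorophore/quencher abasic duplex started the reaction; read 3 minus read 1 at 525/598 nm.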

The target is the same in assay [9]. Put plainly: qHTS FP-Based Assay for Inhibitors of the Human Apurinic/apyrimidinic Endonuclease 1 (APE1) (AID 2573). As to conditions: APE1 binding to TAMRA-labelled double-stranded DNA, fluorescence polarization displacement; series mostly up to 28.5 µM.

SMILES strings stand for the structures. A number with no mark means an inactive call. Results filed as inconclusive are left out. This is one part of the list. Where a call stands in place of a potency, no number is given. Active and inactive are the calls of the source. Unless noted, calls follow the shape of the dose curve; as a rule, active = well fitted curve in the direction sought with a large enough effect; inconclusive = small, poorly fitted or top-dose-only effect, or another doubt; inactive = no such curve, though single readings can be large; an effect the other way counts as inactive or inconclusive.

Chain of Cytochrome P450 3A4 (Homo sapiens) (P08684 whole entry, looked up): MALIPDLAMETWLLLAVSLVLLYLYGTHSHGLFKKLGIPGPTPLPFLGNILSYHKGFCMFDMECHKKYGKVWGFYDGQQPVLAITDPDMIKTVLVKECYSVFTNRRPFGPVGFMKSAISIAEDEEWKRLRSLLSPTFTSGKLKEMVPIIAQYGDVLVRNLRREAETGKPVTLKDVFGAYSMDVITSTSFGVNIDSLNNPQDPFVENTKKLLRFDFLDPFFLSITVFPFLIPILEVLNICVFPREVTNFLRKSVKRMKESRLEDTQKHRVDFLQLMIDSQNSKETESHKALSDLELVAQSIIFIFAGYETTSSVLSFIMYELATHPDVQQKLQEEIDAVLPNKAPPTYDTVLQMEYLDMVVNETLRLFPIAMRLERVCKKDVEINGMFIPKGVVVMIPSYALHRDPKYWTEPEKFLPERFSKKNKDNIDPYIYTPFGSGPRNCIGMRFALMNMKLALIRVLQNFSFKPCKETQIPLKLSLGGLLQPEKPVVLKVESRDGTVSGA
Chain of DNA dC->dU-editing enzyme APOBEC-3G (Homo sapiens) (Q9HC16 whole entry, looked up): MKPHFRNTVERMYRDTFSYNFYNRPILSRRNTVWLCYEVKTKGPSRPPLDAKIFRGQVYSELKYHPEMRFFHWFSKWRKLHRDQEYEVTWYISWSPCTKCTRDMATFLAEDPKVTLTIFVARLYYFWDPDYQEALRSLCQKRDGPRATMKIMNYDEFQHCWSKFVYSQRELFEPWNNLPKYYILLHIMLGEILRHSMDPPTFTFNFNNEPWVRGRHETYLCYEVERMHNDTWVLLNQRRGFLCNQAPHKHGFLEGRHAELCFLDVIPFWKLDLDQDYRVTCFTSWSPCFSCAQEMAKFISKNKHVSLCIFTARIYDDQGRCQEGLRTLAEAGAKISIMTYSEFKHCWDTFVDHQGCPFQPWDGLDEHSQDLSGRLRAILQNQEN
Chain of DNA repair nuclease/redox regulator APEX1 (Homo sapiens) (P27695 whole entry, looked up): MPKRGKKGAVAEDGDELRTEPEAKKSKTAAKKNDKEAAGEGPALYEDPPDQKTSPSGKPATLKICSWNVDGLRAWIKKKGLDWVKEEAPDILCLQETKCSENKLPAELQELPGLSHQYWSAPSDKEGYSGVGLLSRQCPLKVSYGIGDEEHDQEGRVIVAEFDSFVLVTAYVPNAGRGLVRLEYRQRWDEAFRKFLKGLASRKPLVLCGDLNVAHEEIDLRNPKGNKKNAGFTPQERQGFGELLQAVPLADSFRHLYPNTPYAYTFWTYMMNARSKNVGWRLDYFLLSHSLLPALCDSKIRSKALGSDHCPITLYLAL

On to `CCC(Cl)CC(Cl)C(Cl)C(Cl)C(Cl)C(C)Cl` (centres undefined), for which the activation in assay [1] is -4.22%. In assay [2], the Potency result is “inactive”.

As for `Cc1c(N)cccc1Cl`, the Potency entry in assay [2] is “inactive”.

With `Cc1ccc(N)cc1[N+](=O)[O-]`, the result in [3] was inactive.

In the case of `c1c[nH]cn1`, the Potency entry in assay [2] was “inactive”.

As to `C/C(Cl)=C/CCl`, in [1], the activation is 10.2%. The result in assay [3] was inactive.

Turning to `CC(C)COC(=O)COc1cc(Cl)c(Cl)cc1Cl`, in assay [2], the Potency result is “inactive”.

Regarding `CCCCNCC`, the Potency result in [2] is “inactive”.

Turning to `Nc1cc([N+](=O)[O-])ccc1O`, the activation in [1] was -20.1%. The result in assay [3] was inactive.

Consider `Oc1ccc2c(c1)OCO2`, for which, in assay [2], the Potency result was “inactive”.

Turning to `CCOC(=O)C1OC1c1ccccc1` (centres undefined), the Potency in [2] was 59.6 µM (active).

Consider `OC1CCCCC1`, for which, in assay [2], the Potency result is “inactive”.

On to `CC(=O)OCc1ccc2c(c1)OCO2`, for which the Potency entry in assay [2] is “inactive”.

As for `CCCCC(CC)COCCCN` (centres undefined), the Potency entry in [4] is “inactive”.

Regarding `c1ccc(COCc2ccccc2)cc1`, the Potency result in [2] is “inactive”.

In the case of `OCC(CO)(CBr)CBr`, in assay [2], the Potency result was “inactive”.

As to `COc1ccc(C(=O)Nc2ccccc2)cc1[N+](=O)[O-]`, the Potency entry in assay [4] was “inactive”.

For the compound `CCCCCCc1ccc(-c2ccc(C#N)cc2)cc1`, the Potency result in [2] is “inactive”.

Turning to `CCCCCCCCC1CO1` (centres undefined), the activation in assay [1] is 13.4%. Moreover, in assay [3], the result was inactive.

For `c1cc2c3c(c1)ccc1cccc(c13)C2`, the Potency entry in assay [4] and in [2] was “inactive” throughout.

As to `Cc1ccc(S(N)(=O)=O)cc1`, the Potency entry in assay [2] was “inactive”.

As for `O=C(OCc1ccccc1)c1ccccc1O`, in [2], the Potency result was “inactive”.

`Cc1ccc(C(=O)O)cc1[N+](=O)[O-]`: the activation in assay [1] is 6.4%. Besides, the result in assay [3] was inactive.

Consider `CCNC(=S)NCC`, for which the Potency result in [4] is “inactive”.

Turning to `O=CC(=O)c1ccccc1`, the Potency result in [2] is “inactive”.

On to `Cc1cc(=O)oc2cc(O)cc(O)c12`, for which, in assay [4], the Potency result was “inactive”.

`c1ccc(SCCSc2ccccc2)cc1`: the activation in assay [1] was 12.3%. The Potency result in [2] is “inactive”.

As for `CC(=O)OC(C(=O)c1ccccc1)c1ccccc1` (centres undefined), in assay [1], the activation was -5.55%. Moreover, in assay [2], the Potency result is “inactive”.

Take `O=C(OCC1CO1)C1CCCCC1C(=O)OCC1CO1` (centres undefined): the Potency in [2] was 66.8 µM (active).

Consider `O=C(Cl)c1ccc([N+](=O)[O-])cc1`, for which the activation in assay [1] is 25.7%. Moreover, the outcome in assay [3] was inactive. Also, the Potency result in [2] was “inactive”.

As to `Nc1ccccc1O`, the Potency in assay [2] was 66.8 µM (active).

In the case of `C=CC(C)(O)CCCC(C)CCCC(C)CCCC(C)C` (centres undefined), in [4], the Potency entry is “inactive”. The outcome in assay [5] was inactive.

For `C/C=C1/C(=O)C[C@H]2[C@@H]3CCC4=CC(=O)CC[C@]4(C)[C@H]3CC[C@]12C`, the Potency in assay [4] is 1 µM (active).

For the compound `C=Cc1cccc(C)c1`, the Potency result in assay [2] is “inactive”.

For `CCCCOC(=O)COc1ccc(Cl)cc1Cl`, the Potency result in assay [2] was “inactive”.

Regarding `Oc1ccc(O)c2c(O)cccc12`, the Potency in assay [2] is 75 µM (active).

Take `CCCCCCCC/C=C\CCCCCCCC(=O)N(CCO)CCO`: in [4], the Potency entry was “inactive”.

Take `Nc1ccc(N)c(Cl)c1`: the Potency entry in [4] was “inactive”.

Take `c1ccc2ncccc2c1`: the Potency entry in assay [2] is “inactive”.

For the compound `COc1cc(-c2ccc(N=C=O)c(OC)c2)ccc1N=C=O`, in assay [4], the Potency result is “inactive”.

With `CC(=O)Nc1cccc(C)c1`, in [2], the Potency entry was “inactive”.

`Nc1ccc(-c2ccc(N)c(O)c2)cc1O`: the activation in assay [1] was 4.81%.

`CC(=O)CC(=O)Nc1ccccc1`: in assay [2], the Potency entry was “inactive”.

Turning to `COc1ccc(C)cc1N`, the activation in assay [1] is 1.38%.

In the case of `C=CC(=O)OCCCCCCOC(=O)C=C`, the Potency result in assay [4] was “inactive”. Further, the activation in [1] is 1.98%.

Regarding `Cc1cc(C)c2nc(-c3ccco3)cc(C(=O)O)c2c1`, the compound was classed as inactive in assay [6] and in assay [7]. Also, the Potency in [8] is 12.6 µM (active). For the same compound, in assay [9], the Potency result was “inactive”.

Take `CCN(CC)c1ccc(N)cc1`: the Potency entry in assay [4] is “inactive”. The Potency in assay [2] was 37.6 µM (active).

Turning to `Oc1cc2c(cc1O)[C@H]1c3ccc(O)c(O)c3OC[C@@]1(O)C2`, in [4], the Potency result was “inactive”. Besides, the call in assay [5] was inactive.

The values are drawn from PubChem BioAssay (NCATS).
